Values joined by “and” are separate entries in the source; they are usually repeats but may differ in a detail not shown here. Identical values can stand only once. Results filed as inconclusive are left out. Active and inactive are the calls of the source. Calls follow the shape of the dose curve; as a rule, active = well fitted cell-killing curve with a large enough effect in the repeat runs; inconclusive = weak or mixed curves, or effect the other way; inactive = flat fitted curve, though single readings scatter.
Experiment: Caspase-3/7 induction in HepG2 cells by small molecules, qHTS cell viability counter screen (AID 1346981); also: nearly all actives have a fitted effect of over 30% in size
Settings: CellTiter-Fluor fluorescence, 17 h; series mostly up to 92.4 µM; activity change, negative = cytotoxicity: at the top concentration
Description: U.S. Tox21 Program National Center for Advancing Translational Sciences [NCATS] NIH Chemical Genomics Center [NCGC] U.S. Environmental Protection Agency [EPA] National Institutes of Environmental Health Sciences [NIEHS] National Toxicology Program [NTP] U.S. Food and Drug Administration [FDA] Tox21 Assay Overview: Apoptosis is a process of programmed cell death and plays a central role in the development of multicellular organisms. It is a highly regulated process and induces cell death by activating caspases, which are the members of cysteine aspartic acid-specific protease (caspase) family. Caspases involved in apoptosis are classified by their mechanism of action as initiator caspases (caspase-2, -8, -9 and -10) and executioner caspases (caspase-3, -6, and -7). Inhibition of apoptosis results in number of cancers, autoimmune diseases, inflammatory diseases and viral infection. To identify small molecule compounds that induce apoptosis, a homogeneous, luminescent Caspase-Glo 3/7 assay was used. Wild type HepG2 cells were used to screen Tox21 libraries for identifying caspase-3/7 activity inducers. Also cytotoxicity of the compounds was tested in parallel by measuring the cell viability using CellTiter-Fluor assay system in the same wells.
Tox21 Assay Protocol Summary: HepG2 cells were dispensed at 2,000 per well in 5uL of culture medium into white solid bottom 1536-well plates (Corning Life Sciences, Corning, NY) using a Multidrop Combi (Thermo Scientific, Waltham, MA) dispenser. The assay plates were incubated at 37 C and 5% CO2 for 5hr, and then 23nL of compounds dissolved in DMSO and positive control were transferred using a Pintool station ([…], San Diego, CA). The assay plates were incubated at 37C and 5% CO2 for 17hr. For cytotoxicity read, after 16hr incubation at 37C, 1uL CellTiter-Fluor reagent (Promega Corporation, Madison, WI) was added to each well of the assay plates using Flying Reagent Dispenser (FRD, Aurora Discovery, San Diego, CA). After 1hr incubation at 37C and 5% CO2, the fluorescence signal was quantified using a ViewLux plate reader (PerkinElmer, Shelton, CT).
% is scaled to controls: 0 for no effect and ±100 for the full control effect; potency is read from the fitted curve at half-maximal effect.

| SMILES | activity change, negative = cytotoxicity | Potency |
| --- | --- | --- |
| O=C(Cl)OCCOCCOC(=O)Cl | 8.1% (inactive) | – |
| O=C1CC[C@@]2(O)[C@H]3Cc4ccc(O)c5c4[C@@]2(CCN3CC2CC2)[C@H]1O5 | 0.0147% [at 42.5 µM] (inactive) | – |
| Cc1ccc(N)c(C)c1 | – | inactive |
| CCC1(C2=NCCN2)Cc2ccccc2O1 (stereo not given) | 1.61% [at 42.5 µM] (inactive) | – |
| C1CCNCC1 | 0.755% (inactive) | – |
| COC1CC(=C(c2cccs2)c2cccs2)C[N+](C)(C)C1 (stereo not given) | 5.46% [at 42.5 µM] (inactive) | – |
| NC(=O)CF | 6.94% (inactive) | – |
| O=C(CCl)CCl | – | inactive |
| CCOC(C(=O)OCCN(C)C)(c1ccccc1)c1ccccc1 | -1.84% [at 42.5 µM] (inactive) | – |
| C#CC(O)(C=CCl)CC (stereo not given) | -2% [at 42.5 µM] (inactive) | – |
| O=C1NC(=O)C(=O)C(=O)N1 | 1.57% (inactive) | – |
| O=C(O)C(F)(F)C(F)(F)C(F)(F)C(F)(F)C(F)(F)F | 12.4% (inactive) | – |
| CN1CC[C@]23c4c5ccc(O)c4O[C@H]2[C@@H](O)C=C[C@H]3[C@H]1C5 | -1.43% (inactive) | – |
| O=C(O)C(F)(F)C(F)(F)C(F)(F)C(F)(F)C(F)(F)C(F)(F)C(F)(F)C(F)(F)F | -1.97% (inactive) | – |
| O=C([O-])c1ccccn1.O=C([O-])c1ccccn1.O=C([O-])c1ccccn1.[Cr+3] | -1.37% (inactive) | – |
| CCCCCBr | 4% (inactive) | – |
| CCCC[N+]1(C)[C@@H]2CC(OC(=O)[C@H](CO)c3ccccc3)C[C@H]1[C@@H]1O[C@@H]12 (stereo not given in full) | 4.11% [at 42.5 µM] (inactive) | – |
| CNC(=O)Oc1cccc(N=CN(C)C)c1 | -3.97% (inactive) | – |
| COc1cc(CC#N)cc(OC)c1OC | 6.75% [at 42.5 µM] (inactive) | – |
| CCOP(=S)(S)OCC | -0.919% (inactive) | – |

| SMILES | activity change, negative = cytotoxicity | Potency |
| --- | --- | --- |
| NNCCO | -0.548% (inactive) | – |
| CC(=O)NNc1ccccc1 | -4.92% (inactive) | – |
| CC[N+]1(C)CCCC(OC(=O)C(O)(c2ccccc2)c2ccccc2)C1 (stereo not given) | -0.465% [at 42.5 µM] (inactive) | – |
| C=CCOCC1CO1 (stereo not given) | -5.14% (inactive) | – |
| COP(=O)(OC)OC(Br)C(Cl)(Cl)Br (stereo not given) | – | inactive |
| CC(Oc1cccc(Cl)c1)C(=O)O (stereo not given) | 7% (inactive) | – |
| COc1cc(CC(C)N)c(OC)cc1Br (stereo not given) | -8.62% (inactive) | – |
| C=CC(C)(CCC=C(C)C)OC(=O)c1ccccc1N (stereo not given) | 0.579% (inactive) | – |
| O=S(=O)(c1ccccc1)c1ccccc1 | -0.4% (inactive) | – |
| CC(C)CCCCCCCOC(=O)c1ccccc1C(=O)OCCCCCCCC(C)C | -0.61% (inactive) | – |
| CCC1CCC(=O)O1 (stereo not given) | -0.731% (inactive) | – |
| Cc1nc(N(C)C)nc(OC(=O)N(C)C)c1C | 5.42% (inactive) | – |
| C=CCc1ccc(OC(=O)Cc2ccccc2)c(OC)c1 | 6.09% (inactive) | – |
| CCOP(=S)(OCC)SCSc1cc(Cl)ccc1Cl | 0.793% (inactive) | – |
| [Cl-].[Cl-].[Hg+2] | – | 27.2 µM (active) and 54.5 µM (active) |
| CCCCCCCCCCCCN=C(N)N | -9.99% [at 3.27 µM] (inactive) | – |
| Nc1c(Br)cc(Br)c2c1C(=O)c1ccccc1C2=O | -8.94% [at 19 µM] (inactive) | – |
| O=C(O)c1ccc(=O)[nH]c1 | 3.34% [at 42.5 µM] (inactive) | – |
| CC[N+]1(CCOC(=O)C(O)(c2ccccc2)c2ccccc2)CCCCC1 | 13.6% [at 42.5 µM] (inactive) | – |
| CC(C)(C)NCC(O)c1ccccc1Cl (stereo not given) | -2.8% [at 42.5 µM] (inactive) | – |
